Data on one sequence can be found in publication PMC7862700, “An all-to-all approach to the identification of sequence-specific readers for epigenetic DNA modifications on cytosine”.

Test in all cases: DAPPL (digital affinity profiling via proximity ligation, sequencing); 10 mM Tris-HCl pH 7.5, 50 mM NaCl, 1 mM DTT, 4% glycerol, room temperature, 30 min; GST-TFs on glutathione beads, 16-mer random dsDNA library, 0.1% formaldehyde crosslink after washing; high values mean tight binding
One experiment addresses T1, FEV (Homo sapiens, UniProt Q99581 1-238).
T1 sequence: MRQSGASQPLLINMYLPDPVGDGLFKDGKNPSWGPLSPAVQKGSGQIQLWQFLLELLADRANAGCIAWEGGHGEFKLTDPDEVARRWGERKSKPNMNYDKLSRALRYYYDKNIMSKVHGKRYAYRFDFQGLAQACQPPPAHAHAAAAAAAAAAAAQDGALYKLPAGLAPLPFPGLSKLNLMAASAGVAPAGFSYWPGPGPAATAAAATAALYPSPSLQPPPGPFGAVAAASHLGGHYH
The following applies: protein: recombinant; tags: N-terminal GST; dsDNA, one strand shown. Put shortly: (§1)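 A tag-only sample was pooled with DNA-barcoded human transcription factors that had been expressed in yeast as GST fusions and captured on glutathione beads. The pools were incubated for 30 min at room temperature with 200 nmole of a random double-stranded 16-mer DNA library in Tris/NaCl/DTT/glycerol buffer, then washed, crosslinked with 0.1% formaldehyde, proximity-ligated (BsaI/T4 ligase, 1 h, 37 °C), PCR-amplified and sequenced on an Illumina NextSeq500. Binding signal is each hexamer's read frequency for a factor divided by its frequency for the tag-only sample.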

Another experiment deals with ETV5 (Homo sapiens, UniProt P41161 1-510). The following applies: protein: recombinant; tags: N-terminal GST; dsDNA, one strand shown. Put shortly: as §1
The target of a further experiment is HSF1 (Homo sapiens, UniProt Q00613 1-529). The following applies: protein: recombinant; tags: N-terminal GST; chain copies: 3; dsDNA, one strand shown. Put shortly:
as §1

Another experiment concerns the target T2, SPIC (Homo sapiens, UniProt Q8N5J4 1-248).
T2 sequence: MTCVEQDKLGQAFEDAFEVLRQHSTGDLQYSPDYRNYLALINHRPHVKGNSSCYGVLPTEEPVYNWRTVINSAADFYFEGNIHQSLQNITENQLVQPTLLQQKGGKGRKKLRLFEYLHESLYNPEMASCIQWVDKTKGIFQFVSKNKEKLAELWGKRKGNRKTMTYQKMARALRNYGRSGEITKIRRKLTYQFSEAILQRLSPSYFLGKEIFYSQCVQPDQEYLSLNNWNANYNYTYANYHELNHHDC
The following applies: protein: recombinant; tags: N-terminal GST; dsDNA, one strand shown. The procedure, abridged: as §1

In the next experiment the target is ELF4 (Homo sapiens, UniProt Q99607 1-663). The following applies: protein: recombinant; tags: N-terminal GST; dsDNA, one strand shown. Put shortly:
as §1

A further experiment has as its target T3, ELK4 (Homo sapiens, UniProt P28324-2 1-405).
T3 sequence: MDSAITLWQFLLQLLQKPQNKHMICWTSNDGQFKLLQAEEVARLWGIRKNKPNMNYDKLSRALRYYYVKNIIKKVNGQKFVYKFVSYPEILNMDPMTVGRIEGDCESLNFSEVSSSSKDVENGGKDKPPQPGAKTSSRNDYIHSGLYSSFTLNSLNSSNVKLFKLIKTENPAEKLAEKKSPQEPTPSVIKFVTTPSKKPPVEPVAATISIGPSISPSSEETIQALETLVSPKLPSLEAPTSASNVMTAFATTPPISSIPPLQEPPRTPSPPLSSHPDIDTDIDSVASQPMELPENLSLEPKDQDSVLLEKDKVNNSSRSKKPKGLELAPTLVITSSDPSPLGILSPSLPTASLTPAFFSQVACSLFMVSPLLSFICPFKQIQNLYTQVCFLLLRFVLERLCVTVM
The following applies: protein: recombinant; tags: N-terminal GST; dsDNA, one strand shown. The procedure, abridged: as §1

For another experiment, the target named is T4, ETV2 (Homo sapiens, UniProt O00321 1-342).
T4 sequence: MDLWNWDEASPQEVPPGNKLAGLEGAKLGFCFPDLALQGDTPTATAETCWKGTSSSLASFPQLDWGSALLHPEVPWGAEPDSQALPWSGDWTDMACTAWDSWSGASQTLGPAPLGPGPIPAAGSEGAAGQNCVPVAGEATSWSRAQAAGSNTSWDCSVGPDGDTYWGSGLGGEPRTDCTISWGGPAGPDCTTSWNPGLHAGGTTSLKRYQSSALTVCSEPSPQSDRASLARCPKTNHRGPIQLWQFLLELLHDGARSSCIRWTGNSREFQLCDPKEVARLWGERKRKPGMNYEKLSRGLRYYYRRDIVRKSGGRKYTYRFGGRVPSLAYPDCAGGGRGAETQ
The following applies: protein: recombinant; tags: N-terminal GST; dsDNA, one strand shown. The procedure, abridged: as §1

In another experiment the target is T5, ELF3 (Homo sapiens, UniProt P78545 1-371).
T5 sequence: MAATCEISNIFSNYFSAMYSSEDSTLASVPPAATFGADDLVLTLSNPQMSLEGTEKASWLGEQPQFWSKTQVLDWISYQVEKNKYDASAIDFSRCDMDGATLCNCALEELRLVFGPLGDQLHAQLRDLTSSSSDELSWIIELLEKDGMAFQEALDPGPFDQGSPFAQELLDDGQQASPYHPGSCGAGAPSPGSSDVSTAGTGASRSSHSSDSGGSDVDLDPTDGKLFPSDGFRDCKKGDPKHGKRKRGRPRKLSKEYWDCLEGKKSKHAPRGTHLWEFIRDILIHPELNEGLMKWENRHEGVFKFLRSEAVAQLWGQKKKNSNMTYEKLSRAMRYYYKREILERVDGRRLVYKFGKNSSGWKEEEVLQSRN
The following applies: protein: recombinant; tags: N-terminal GST; dsDNA, one strand shown. Put shortly:
as §1

A further experiment has as its target CRX (Homo sapiens, UniProt O43186 1-299). The following applies: protein: recombinant; tags: N-terminal GST; dsDNA, one strand shown. The procedure, abridged: as §1
A further experiment deals with ETV1 (Homo sapiens, UniProt P50549 1-477). The following applies: protein: recombinant; tags: N-terminal GST; dsDNA, one strand shown. Put shortly: as §1
In the next experiment the target is T6, ERF (Homo sapiens, UniProt P50548 1-548).
T6 sequence: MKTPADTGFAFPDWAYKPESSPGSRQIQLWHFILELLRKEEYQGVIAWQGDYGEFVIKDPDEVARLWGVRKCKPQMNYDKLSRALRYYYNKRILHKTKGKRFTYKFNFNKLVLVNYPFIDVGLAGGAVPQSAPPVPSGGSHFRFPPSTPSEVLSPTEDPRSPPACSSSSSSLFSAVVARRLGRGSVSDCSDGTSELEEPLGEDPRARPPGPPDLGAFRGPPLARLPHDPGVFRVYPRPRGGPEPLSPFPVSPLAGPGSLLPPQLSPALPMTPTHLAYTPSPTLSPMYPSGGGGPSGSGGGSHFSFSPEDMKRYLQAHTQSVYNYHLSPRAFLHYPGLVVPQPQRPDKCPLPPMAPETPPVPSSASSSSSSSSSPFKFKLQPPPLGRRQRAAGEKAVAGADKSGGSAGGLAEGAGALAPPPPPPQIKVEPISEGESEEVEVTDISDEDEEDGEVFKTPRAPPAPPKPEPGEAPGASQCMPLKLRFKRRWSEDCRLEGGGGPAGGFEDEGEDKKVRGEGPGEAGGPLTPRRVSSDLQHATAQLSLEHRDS
The following applies: protein: recombinant; tags: N-terminal GST; dsDNA, one strand shown. Put shortly:
as §1

Another experiment deals with T7, ETV3L (Homo sapiens, UniProt Q6ZN32 1-361).
T7 sequence: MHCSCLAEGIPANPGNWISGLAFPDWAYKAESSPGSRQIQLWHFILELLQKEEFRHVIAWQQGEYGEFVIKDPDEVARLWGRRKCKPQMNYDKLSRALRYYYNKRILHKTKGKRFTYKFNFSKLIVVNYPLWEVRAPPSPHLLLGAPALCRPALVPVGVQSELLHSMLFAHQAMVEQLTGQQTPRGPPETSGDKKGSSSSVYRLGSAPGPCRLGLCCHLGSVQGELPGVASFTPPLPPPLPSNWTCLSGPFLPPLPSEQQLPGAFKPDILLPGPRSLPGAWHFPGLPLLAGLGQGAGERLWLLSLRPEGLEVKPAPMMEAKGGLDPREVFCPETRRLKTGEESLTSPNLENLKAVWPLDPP
The following applies: protein: recombinant; tags: N-terminal GST; dsDNA, one strand shown. Put shortly:
as §1

For a further experiment, the target named is T8, ETS2 (Homo sapiens, UniProt P15036 1-469).
T8 sequence: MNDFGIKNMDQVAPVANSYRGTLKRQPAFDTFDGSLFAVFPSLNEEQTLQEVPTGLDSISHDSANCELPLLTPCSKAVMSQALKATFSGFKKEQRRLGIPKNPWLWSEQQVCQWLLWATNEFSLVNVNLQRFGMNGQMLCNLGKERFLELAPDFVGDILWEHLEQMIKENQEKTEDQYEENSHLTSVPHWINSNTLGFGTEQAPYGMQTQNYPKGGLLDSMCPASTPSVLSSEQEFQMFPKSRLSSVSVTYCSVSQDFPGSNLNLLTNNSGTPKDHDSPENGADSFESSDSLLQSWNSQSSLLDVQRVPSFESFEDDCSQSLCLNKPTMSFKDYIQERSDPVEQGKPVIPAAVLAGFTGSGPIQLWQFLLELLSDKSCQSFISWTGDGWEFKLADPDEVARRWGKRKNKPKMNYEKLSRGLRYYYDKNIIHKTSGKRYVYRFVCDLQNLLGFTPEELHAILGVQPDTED
The following applies: protein: recombinant; tags: N-terminal GST; dsDNA, one strand shown. Put shortly: as §1

The target of the next experiment is T9, SPDEF (Homo sapiens, UniProt O95238 1-335).
T9 sequence: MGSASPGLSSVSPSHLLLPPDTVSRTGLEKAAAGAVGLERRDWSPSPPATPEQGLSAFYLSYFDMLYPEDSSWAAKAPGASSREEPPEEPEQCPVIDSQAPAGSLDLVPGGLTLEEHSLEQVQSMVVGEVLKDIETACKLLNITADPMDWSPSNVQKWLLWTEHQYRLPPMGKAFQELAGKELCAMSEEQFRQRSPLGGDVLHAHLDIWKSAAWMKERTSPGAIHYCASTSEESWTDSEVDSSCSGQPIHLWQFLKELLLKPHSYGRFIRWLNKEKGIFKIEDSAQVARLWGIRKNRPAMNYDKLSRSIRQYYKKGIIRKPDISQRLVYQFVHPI
The following applies: protein: recombinant; tags: N-terminal GST; dsDNA, one strand shown. The procedure, abridged:
as §1

The target of the next experiment is T10, ETV7 (Homo sapiens, UniProt Q9Y603 1-341).
T10 sequence: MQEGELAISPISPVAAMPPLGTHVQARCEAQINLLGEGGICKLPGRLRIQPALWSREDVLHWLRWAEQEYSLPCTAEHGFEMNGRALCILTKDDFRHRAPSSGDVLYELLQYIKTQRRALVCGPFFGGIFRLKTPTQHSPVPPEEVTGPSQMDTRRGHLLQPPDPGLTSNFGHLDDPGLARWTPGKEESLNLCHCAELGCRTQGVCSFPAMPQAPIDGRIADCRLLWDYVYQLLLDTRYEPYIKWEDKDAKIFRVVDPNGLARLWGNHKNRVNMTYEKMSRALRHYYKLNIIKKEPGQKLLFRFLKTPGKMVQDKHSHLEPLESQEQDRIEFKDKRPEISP
The following applies: protein: recombinant; tags: N-terminal GST; dsDNA, one strand shown. Put shortly:
as §1

A further experiment addresses T11, ELF5 (Homo sapiens, UniProt Q9UKW6-2 1-255).
T11 sequence: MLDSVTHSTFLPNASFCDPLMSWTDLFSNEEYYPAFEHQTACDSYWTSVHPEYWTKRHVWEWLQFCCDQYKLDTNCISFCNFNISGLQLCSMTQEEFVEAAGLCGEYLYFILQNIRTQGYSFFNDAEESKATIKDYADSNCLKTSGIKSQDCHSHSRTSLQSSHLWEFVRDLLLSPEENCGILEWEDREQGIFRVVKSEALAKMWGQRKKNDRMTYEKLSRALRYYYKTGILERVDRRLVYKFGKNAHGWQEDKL
The following applies: protein: recombinant; tags: N-terminal GST; dsDNA, one strand shown. Put shortly: as §1

In the next experiment the target is T12, ETV3 (Homo sapiens, UniProt P41162-2 1-143).
T12 sequence: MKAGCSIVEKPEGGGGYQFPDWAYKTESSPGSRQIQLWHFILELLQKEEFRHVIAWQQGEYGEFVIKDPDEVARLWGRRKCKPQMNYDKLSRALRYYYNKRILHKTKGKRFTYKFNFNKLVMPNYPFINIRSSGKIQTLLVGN
The following applies: protein: recombinant; tags: N-terminal GST; dsDNA, one strand shown. The procedure, abridged:
as §1

A further experiment addresses ETV6 (Homo sapiens, UniProt P41212 1-452). The following applies: protein: recombinant; tags: N-terminal GST; dsDNA, one strand shown. The procedure, abridged:
as §1

Sequence of ETV5 (P41161 whole entry): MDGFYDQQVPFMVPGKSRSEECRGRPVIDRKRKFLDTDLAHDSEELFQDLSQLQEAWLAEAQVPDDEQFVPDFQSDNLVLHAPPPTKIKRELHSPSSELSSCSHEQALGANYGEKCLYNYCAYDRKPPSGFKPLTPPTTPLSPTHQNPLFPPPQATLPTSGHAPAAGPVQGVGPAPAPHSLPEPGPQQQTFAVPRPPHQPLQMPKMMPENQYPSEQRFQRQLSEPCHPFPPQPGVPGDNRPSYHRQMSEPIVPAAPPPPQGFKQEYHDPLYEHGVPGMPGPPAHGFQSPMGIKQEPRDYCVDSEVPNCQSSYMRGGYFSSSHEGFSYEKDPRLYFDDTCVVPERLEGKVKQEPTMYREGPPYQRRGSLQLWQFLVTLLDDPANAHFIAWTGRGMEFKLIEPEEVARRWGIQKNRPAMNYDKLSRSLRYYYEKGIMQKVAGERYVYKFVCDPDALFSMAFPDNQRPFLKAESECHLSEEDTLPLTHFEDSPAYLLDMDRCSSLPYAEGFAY
Sequence of CRX (O43186 whole entry): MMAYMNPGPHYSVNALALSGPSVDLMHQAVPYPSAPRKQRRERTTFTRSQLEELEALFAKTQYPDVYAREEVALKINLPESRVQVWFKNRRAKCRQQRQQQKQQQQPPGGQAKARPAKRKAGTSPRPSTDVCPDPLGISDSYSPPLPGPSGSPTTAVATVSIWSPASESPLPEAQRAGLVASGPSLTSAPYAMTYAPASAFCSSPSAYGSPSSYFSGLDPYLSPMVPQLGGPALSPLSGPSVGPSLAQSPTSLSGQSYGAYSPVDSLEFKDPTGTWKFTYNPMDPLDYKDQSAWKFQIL
Sequence of ETV1 (P50549 whole entry): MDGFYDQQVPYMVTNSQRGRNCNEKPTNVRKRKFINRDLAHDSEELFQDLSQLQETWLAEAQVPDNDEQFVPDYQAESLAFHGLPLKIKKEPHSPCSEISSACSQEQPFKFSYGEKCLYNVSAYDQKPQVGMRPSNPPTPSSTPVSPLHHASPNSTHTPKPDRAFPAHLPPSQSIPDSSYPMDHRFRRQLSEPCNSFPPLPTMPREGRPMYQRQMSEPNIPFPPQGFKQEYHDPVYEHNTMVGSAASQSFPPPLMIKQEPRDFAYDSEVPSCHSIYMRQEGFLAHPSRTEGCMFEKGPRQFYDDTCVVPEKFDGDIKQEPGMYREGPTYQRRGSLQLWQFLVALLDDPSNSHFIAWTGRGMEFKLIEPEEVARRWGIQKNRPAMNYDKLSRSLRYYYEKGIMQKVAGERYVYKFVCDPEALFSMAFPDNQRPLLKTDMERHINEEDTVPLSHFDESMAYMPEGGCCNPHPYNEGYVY
Sequence of ELF4 (Q99607 whole entry): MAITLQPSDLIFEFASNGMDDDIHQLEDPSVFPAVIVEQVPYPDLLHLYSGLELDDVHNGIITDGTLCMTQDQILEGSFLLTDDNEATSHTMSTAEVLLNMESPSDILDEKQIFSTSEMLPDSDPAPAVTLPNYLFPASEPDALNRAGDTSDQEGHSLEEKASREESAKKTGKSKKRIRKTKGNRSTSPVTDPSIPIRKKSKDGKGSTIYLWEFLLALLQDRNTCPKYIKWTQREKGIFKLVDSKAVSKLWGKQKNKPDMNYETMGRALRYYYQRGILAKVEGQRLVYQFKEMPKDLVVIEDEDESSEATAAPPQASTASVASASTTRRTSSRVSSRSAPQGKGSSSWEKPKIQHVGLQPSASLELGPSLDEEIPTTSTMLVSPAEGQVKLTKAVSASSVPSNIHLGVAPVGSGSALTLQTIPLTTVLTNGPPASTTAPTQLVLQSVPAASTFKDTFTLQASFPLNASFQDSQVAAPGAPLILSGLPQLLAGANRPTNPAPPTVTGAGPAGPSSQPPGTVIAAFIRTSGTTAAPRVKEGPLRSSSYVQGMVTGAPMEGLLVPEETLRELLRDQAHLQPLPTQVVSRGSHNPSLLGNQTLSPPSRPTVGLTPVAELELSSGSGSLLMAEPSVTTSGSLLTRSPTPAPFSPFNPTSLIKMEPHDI
Sequence of HSF1 (Q00613 whole entry): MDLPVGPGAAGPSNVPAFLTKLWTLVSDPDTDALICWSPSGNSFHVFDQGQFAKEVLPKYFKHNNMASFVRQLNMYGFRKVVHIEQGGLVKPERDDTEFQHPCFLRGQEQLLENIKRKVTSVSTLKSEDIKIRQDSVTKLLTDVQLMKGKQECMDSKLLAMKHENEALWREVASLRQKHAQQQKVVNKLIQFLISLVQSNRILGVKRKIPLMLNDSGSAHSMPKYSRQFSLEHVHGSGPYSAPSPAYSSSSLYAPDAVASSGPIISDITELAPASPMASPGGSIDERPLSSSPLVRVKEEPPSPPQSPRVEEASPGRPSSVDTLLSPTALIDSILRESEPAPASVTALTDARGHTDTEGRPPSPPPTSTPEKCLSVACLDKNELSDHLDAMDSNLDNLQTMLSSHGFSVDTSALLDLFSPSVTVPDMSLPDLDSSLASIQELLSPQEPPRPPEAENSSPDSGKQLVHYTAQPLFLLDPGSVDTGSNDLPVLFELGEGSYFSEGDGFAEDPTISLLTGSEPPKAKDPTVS
Sequence of ETV6 (P41212 whole entry): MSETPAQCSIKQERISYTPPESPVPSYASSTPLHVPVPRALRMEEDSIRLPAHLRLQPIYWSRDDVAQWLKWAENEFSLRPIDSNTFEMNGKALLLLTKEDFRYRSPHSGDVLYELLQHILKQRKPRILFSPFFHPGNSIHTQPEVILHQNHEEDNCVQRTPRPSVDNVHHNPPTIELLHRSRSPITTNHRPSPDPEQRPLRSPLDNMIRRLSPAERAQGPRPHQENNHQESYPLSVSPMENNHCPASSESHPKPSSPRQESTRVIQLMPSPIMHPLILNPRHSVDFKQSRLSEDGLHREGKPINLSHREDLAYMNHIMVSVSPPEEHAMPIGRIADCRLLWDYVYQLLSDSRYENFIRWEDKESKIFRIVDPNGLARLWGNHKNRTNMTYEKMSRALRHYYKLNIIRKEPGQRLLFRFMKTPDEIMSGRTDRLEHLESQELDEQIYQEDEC

TTCGTT: the binding signal in the experiment with FEV was 1.3 fold enrichment (6-mer frequency, TF over GST control); with ETV5 it was 1.4 fold enrichment (6-mer frequency, TF over GST control); with HSF1, 1.48 fold enrichment (6-mer frequency, TF over GST control); with SPIC, 1.32 fold enrichment (6-mer frequency, TF over GST control); with ELF4, 1.34 fold enrichment (6-mer frequency, TF over GST control); with ELK4, 1.37 fold enrichment (6-mer frequency, TF over GST control). The binding signal with ETV2 was 1.46 fold enrichment (6-mer frequency, TF over GST control); in the experiment with ELF3, 1.38 fold enrichment (6-mer frequency, TF over GST control); with CRX it was 1.3 fold enrichment (6-mer frequency, TF over GST control); with ETV1, 1.39 fold enrichment (6-mer frequency, TF over GST control); with ERF, 1.37 fold enrichment (6-mer frequency, TF over GST control); with ETV3L, 1.37 fold enrichment (6-mer frequency, TF over GST control). Besides, the binding signal was 1.3 fold enrichment (6-mer frequency, TF over GST control) in the experiment with ETS2; 1.39 fold enrichment (6-mer frequency, TF over GST control) with SPDEF; 1.55 fold enrichment (6-mer frequency, TF over GST control) with ETV7; 1.32 fold enrichment (6-mer frequency, TF over GST control) with ELF5; 1.3 fold enrichment (6-mer frequency, TF over GST control) in the experiment with ETV3; 1.29 fold enrichment (6-mer frequency, TF over GST control) in the experiment with ETV6.
